# Measurements from PubChem BioAssay.
# Values joined by “and” are separate entries in the source; they are usually repeats but may differ in a detail not shown here. Equal values may be shown once. Records with an inconclusive call do not appear. Active and inactive are the calls of the source.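 Rule for the calls, unless noted: active = normalized viability below 100% at a tested concentration; inactive = the rest.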
# How the values were obtained:
# [1] = growth inhibition of DIPG glioma cells, dose response, cell-based, SU-DIPG-XVII, MIPE5.0, CellTiter-Glo, qHTS (AID 1347060; cut-off not given, nearly all actives have AC50 up to about 26 µM;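 note: cells exposed to compound for 48 hours before viability readout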); conditions: SU-DIPG-XVII viability, CellTiter-Glo ATP luminescence
# [2] = growth inhibition of DIPG glioma cells, dose response, cell-based, SU-DIPG-XIII, MIPE4.0, CellTiter-Glo, qHTS (AID 1347061; cut-off not given, nearly all actives have AC50 up to about 37 µM;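 note: cells exposed to compound for 48 hours before readout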); conditions: SU-DIPG-XIII viability, CellTiter-Glo ATP luminescence
# [3] = growth inhibition of DIPG glioma cells, dose response, cell-based, JHH-DIPG-1, MIPE4.0, CellTiter-Glo, qHTS (AID 1347062; cut-off not given, nearly all actives have AC50 up to about 27 µM); conditions: JHH-DIPG-1 viability, CellTiter-Glo ATP luminescence
# [4] = growth inhibition of DIPG glioma cells, dose response, cell-based, SU-DIPG-XIII, MIPE5.0, CellTiter-Glo, qHTS (AID 1347064; cut-off not given, nearly all actives have AC50 up to about 23 µM); conditions: SU-DIPG-XIII viability, CellTiter-Glo ATP luminescence
# [5] = SU-DIPG-VI glioma cell viability, MIPE4.0 library, CellTiter-Glo luminescence, qHTS (AID 1347066; cut-off not given, nearly all actives have AC50 up to about 30 µM;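 note: cells exposed to compound for 48 hours before readout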); conditions: CellTiter-Glo ATP luminescence
# [6] = JHH-DIPG-1 glioma cell viability, MIPE5.0 library, CellTiter-Glo luminescence, qHTS (AID 1347067; cut-off not given, nearly all actives have AC50 up to about 26 µM;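 note: cells exposed to compound for 48 hours before readout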); conditions: JHH-DIPG-1 glioma viability, CellTiter-Glo ATP luminescence
# [7] = SU-DIPG-XXV glioma cell viability, MIPE5.0 library, qHTS (AID 1347068; cut-off not given, nearly all actives have IC50 up to about 30 µM)
# [8] = sensitizers of A549 cells to miR-34 induction, primary screen, imaging, A549 dox-inducible miR-34, nuclei and caspase counts (AID 1347080;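 active = compounds whose cell count with miR-34 switched on is under 0.7 times the count with it off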); conditions: A549 miR-34 inducible, Hoechst nuclei count, 48 h
# [9] = modifiers of HSF1 nuclear foci, imaging, Selleck Cancer Library (AID 1347162; in the data active = plate-normalised HSF1 focus index below about 0.46); conditions: human cells, at 10 µM; SSMD: measured here: HSF1 foci SSMD mean; cell count: measured here: cell number; plate-normalised HSF1 focus index: stronger effect = lower value
# [10] = survival rescue of mitochondrial mutant cells in low glucose, primary screen, MELAS cybrids, Rieske KO mouse fibroblasts, CellTiter-Glo (AID 1508586;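 active = mean z-score across replicates of 1.96 or higher in either the MELAS or the Rieske mutant cell line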;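 note: z relative to plate mean and SD of compound and empty wells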)
# [11] = ovarian cancer cell viability with rucaparib, profiling panel, oncology-focused library, rucaparib conditional (AID 1508598); conditions: patient-derived ovarian cancer cells, CellTiter-Glo viability, 144 h, stronger effect = lower value
# [12] = LFS_MB_P medulloblastoma growth inhibition, cell-based, chromothripsis tumors, cisplatin or BGB combos (AID 1671449; in the data active = inhibition above about 80%;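 note: cells exposed for 96 hours; 0% = vehicle DMSO and 100% = killing by high DMSO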); conditions: LFS_MB_P medulloblastoma cells
# [13] = HDN33 neuroblastoma growth inhibition, cell-based, chromothripsis tumors, cisplatin or BGB combos (AID 1671450; in the data active = inhibition above about 80%;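 note: cells exposed to compound for four days; 0% = vehicle DMSO and 100% = cell killing by high DMSO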); conditions: HDN33 neuroblastoma cells, stronger effect = higher value
# [14] = ICB984 medulloblastoma cell growth inhibition, synergistic combos for chromothripsis tumors, cisplatin or BGB combos (AID 1671451; call rule not given here;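 note: cells exposed for 96 hours before readout; 0% = vehicle DMSO and 100% = killing by high DMSO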); conditions: ICB984 medulloblastoma cells, drug combinations, stronger effect = higher value
# [15] = HTB85 osteosarcoma cell growth inhibition, synergistic combos for chromothripsis tumors, BGB or cisplatin IC20 combos (AID 1671453; in the data active = inhibition above about 80%;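 note: cells exposed for 96 hours before readout; 0% = vehicle DMSO and 100% = high DMSO killing control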); conditions: HTB85 osteosarcoma cells, drug combinations, stronger effect = higher value
# [16] = MDA-MB-436 breast carcinoma cell growth inhibition, synergistic combos for chromothripsis tumors, BGB or cisplatin combos (AID 1671458; call rule not given here;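 note: cells exposed for 96 hours; 0% = vehicle DMSO and 100% = killing by high DMSO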); conditions: MDA-MB-436 breast carcinoma growth inhibition, drug combinations, stronger effect = higher value
# [17] = growth inhibition of BT084 medulloblastoma cells, cell-based, ICGC_MB145, cisplatin and BGB IC40 combos (AID 1671461; in the data active = inhibition above about 80%;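 note: cells exposed to drugs for 96 hours; 0% = vehicle DMSO and 100% = high DMSO full killing control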); conditions: drug combinations, stronger effect = higher value
# [18] = growth inhibition of RCMB18 medulloblastoma cells, cell-based, cisplatin and BGB IC40 combos (AID 1671462; in the data active = inhibition above about 80%;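 note: cells exposed to compound for four days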); conditions: stronger effect = higher value
structure (smiles),measurement,setting,value
O=C(c1cc(Cc2n[nH]c(=O)c3ccccc23)ccc1F)N1CCN(C(=O)C2CC2)CC1,AC50,[1],20.9 µM (active)
same,AC50,[2],18.7 µM (active)
same,outcome,[3],inactive
same,outcome,[4],inactive
same,outcome,[5],inactive
same,outcome,[6],inactive
same,outcome,[7],inactive
same,fold change,"[8]; stronger effect = lower value, cell number ratio, induced over uninduced",0.871 (inactive)
same,fold change,[8]; measured here: relative caspase fold change +Dox/-Dox,1.53
same,cell count,"[8]; measured here: total cells with miR-34 induction, stronger effect = lower value",4680
same,cell count,[8]; measured here: total cells without miR-34 induction,5380
same,SSMD,[9],2.16
same,cell count,[9],7320
same,plate-normalised HSF1 focus index,[9],1.13 (inactive)
same,z-score,"[10]; MELAS cybrid survival, CellTiter-Glo 48 h, stronger effect = higher value",-0.516 (inactive)
same,z-score,"[10]; Rieske KO mouse fibroblast survival, CellTiter-Glo 72 h",0.876
same,viability,"[11]; at 0.000305 µM, OCI-C5x cells, with rucaparib 10 µM, 100% = cells with rucaparib alone",125% (inactive)
same,viability,"[11]; at 0.000305 µM, OCI-C5x cells, without rucaparib",123% (inactive)
same,viability,"[11]; at 0.000305 µM, OCI-P5x cells, with rucaparib 20 µM, 100% = cells with rucaparib alone",96.5% (active)
same,viability,"[11]; at 0.000305 µM, OCI-P5x cells, without rucaparib",101% (inactive)
same,viability,"[11]; at 0.00122 µM, OCI-C5x cells, with rucaparib 10 µM, 100% = cells with rucaparib alone",132% (inactive)
same,viability,"[11]; at 0.00122 µM, OCI-C5x cells, without rucaparib",122% (inactive)
same,viability,"[11]; at 0.00122 µM, OCI-P5x cells, with rucaparib 20 µM, 100% = cells with rucaparib alone",104% (inactive)
same,viability,"[11]; at 0.00122 µM, OCI-P5x cells, without rucaparib",97% (active)
same,viability,"[11]; at 0.00488 µM, OCI-C5x cells, with rucaparib 10 µM, 100% = cells with rucaparib alone",128% (inactive)
same,viability,"[11]; at 0.00488 µM, OCI-C5x cells, without rucaparib",120% (inactive)
same,viability,"[11]; at 0.00488 µM, OCI-P5x cells, with rucaparib 20 µM, 100% = cells with rucaparib alone",101% (inactive)
same,viability,"[11]; at 0.00488 µM, OCI-P5x cells, without rucaparib",92.4% (active)
same,viability,"[11]; at 0.0195 µM, OCI-C5x cells, with rucaparib 10 µM, 100% = cells with rucaparib alone",114% (inactive)
same,viability,"[11]; at 0.0195 µM, OCI-C5x cells, without rucaparib",123% (inactive)
same,viability,"[11]; at 0.0195 µM, OCI-P5x cells, with rucaparib 20 µM, 100% = cells with rucaparib alone",96.5% (active)
same,viability,"[11]; at 0.0195 µM, OCI-P5x cells, without rucaparib",87.9% (active)
same,viability,"[11]; at 0.0781 µM, OCI-C5x cells, with rucaparib 10 µM, 100% = cells with rucaparib alone",118% (inactive)
same,viability,"[11]; at 0.0781 µM, OCI-C5x cells, without rucaparib",119% (inactive)
same,viability,"[11]; at 0.0781 µM, OCI-P5x cells, with rucaparib 20 µM, 100% = cells with rucaparib alone",104% (inactive)
same,viability,"[11]; at 0.0781 µM, OCI-P5x cells, without rucaparib",96% (active)
same,viability,"[11]; at 0.313 µM, OCI-C5x cells, with rucaparib 10 µM, 100% = cells with rucaparib alone",118% (inactive)
same,viability,"[11]; at 0.313 µM, OCI-C5x cells, without rucaparib",123% (inactive)
same,viability,"[11]; at 0.313 µM, OCI-P5x cells, with rucaparib 20 µM, 100% = cells with rucaparib alone",96.9% (active)
same,viability,"[11]; at 0.313 µM, OCI-P5x cells, without rucaparib",85.5% (active)
same,viability,"[11]; at 1.25 µM, OCI-C5x cells, with rucaparib 10 µM, 100% = cells with rucaparib alone",123% (inactive)
same,viability,"[11]; at 1.25 µM, OCI-C5x cells, without rucaparib",117% (inactive)
same,viability,"[11]; at 1.25 µM, OCI-P5x cells, with rucaparib 20 µM, 100% = cells with rucaparib alone",94.6% (active)
same,viability,"[11]; at 1.25 µM, OCI-P5x cells, without rucaparib",75.5% (active)
same,viability,"[11]; at 5 µM, OCI-C5x cells, with rucaparib 10 µM, 100% = cells with rucaparib alone",105% (inactive)
same,viability,"[11]; at 5 µM, OCI-C5x cells, without rucaparib",115% (inactive)
same,viability,"[11]; at 5 µM, OCI-P5x cells, with rucaparib 20 µM, 100% = cells with rucaparib alone",86.1% (active)
same,viability,"[11]; at 5 µM, OCI-P5x cells, without rucaparib",66.2% (active)
same,inhibition,"[12]; at 0.5 µM, stronger effect = higher value",-24.7% (inactive) and -29.1% (inactive)
same,inhibition,"[12]; measured here: combination with BGB IC20, at 0.005 µM",-26.5% and -12.3%
same,inhibition,"[12]; measured here: combination with BGB IC40, at 0.005 µM",-9.06% and -12.6%
same,inhibition,"[12]; measured here: combination with BGB IC40, at 0.05 µM",-0.874% and -8.68%
same,inhibition,"[12]; measured here: combination with cisplatin, at 0.5 µM, stronger effect = higher value",-41.7% and -35.8%
same,inhibition,"[12]; measured here: combination with cisplatin, at 5 µM, stronger effect = higher value",-43.9% and -38.7%
same,inhibition,"[13]; BGB combo, at 5 µM",14.5% and 9.24%
same,inhibition,[13]; at 0.5 µM,9.6% (inactive) and 3.35% (inactive)
same,inhibition,"[13]; cisplatin combo, at 5 µM",34.3% and 41.4%
same,inhibition,"[13]; measured here: with BGB IC20 combination, at 0.5 µM",5.51% and -1.25%
same,inhibition,"[13]; measured here: with cisplatin IC20 combination, at 0.5 µM",12.4% and 7.9%
same,inhibition,"[13]; single agent, at 5 µM",33% and 44.4%
same,inhibition,"[14]; BGB IC20 combo, at 0.005 µM",-15.2% and -6.05%
same,inhibition,"[14]; BGB IC40 combo, at 0.005 µM",-0.22% and -27.2%
same,inhibition,"[14]; BGB IC40 combo, at 0.05 µM",-4.94% and -12.9%
same,inhibition,[14]; at 0.5 µM,-19.9% (inactive) and -38.5% (inactive)
same,inhibition,"[14]; cisplatin combo, at 0.05 µM",-4.94% and -17.3%
same,inhibition,"[14]; cisplatin combo, at 0.5 µM",-29% and -53.3%
same,inhibition,"[14]; cisplatin combo, at 5 µM",-23.6% and -39.9%
same,inhibition,"[14]; measured here: 5 uM single agent, at 5 µM",-15.8% and -10.7%
same,inhibition,[15]; at 0.5 µM,-1.59% (inactive) and -5.82% (inactive)
same,inhibition,"[15]; measured here: with BGB IC20, at 0.5 µM",-20% and -25.5%
same,inhibition,"[15]; measured here: with BGB IC20, at 5 µM",-17% and 2.87%
same,inhibition,"[15]; measured here: with cisplatin IC20, at 0.5 µM",8.83% and 6.96%
same,inhibition,"[15]; measured here: with cisplatin IC20, at 5 µM",18.3% and 28.5%
same,inhibition,"[15]; single agent, at 5 µM",9.91% and 21.3%
same,inhibition,[16]; at 0.5 µM,6.46% (inactive) and -12% (inactive)
same,inhibition,"[16]; measured here: BGB combination, at 0.5 µM",1.64% and -35.6%
same,inhibition,"[16]; measured here: BGB combination, at 5 µM",-1.2% and -15.8%
same,inhibition,"[16]; measured here: cisplatin combination, at 0.5 µM",-0.142% and -2.85%
same,inhibition,"[16]; measured here: cisplatin combination, at 5 µM",30.4% and 14.1%
same,inhibition,[17]; at 0.5 µM,-15.3% (inactive) and -32.2% (inactive)
same,inhibition,"[17]; cisplatin combination, at 0.5 µM",-11.1% and -29.9%
same,inhibition,"[17]; cisplatin combination, at 5 µM",-16.5% and -11.4%
same,inhibition,"[17]; measured here: BGB IC40 combination 0.05 uM, at 0.05 µM",-6.85% and 14.5%
same,inhibition,"[17]; single agent, at 5 µM",-19.8% and -50%
same,inhibition,[18]; at 0.5 µM,-14.1% (inactive) and 10.3% (inactive)
same,inhibition,"[18]; cisplatin combo, at 5 µM",0.788% and 11.5%
same,inhibition,"[18]; measured here: BGB IC40 combination, at 0.05 µM",-1.19% and -22.9%
same,inhibition,"[18]; measured here: combination with cisplatin, at 0.5 µM",-43.2% and 20.2%
same,inhibition,"[18]; single agent, at 5 µM",-22.3% and -45%
